# Measurements taken from PubChem BioAssay AID1671190 (National Center for Advancing Translational Sciences (NCATS), 2021).
# In all, about 580,000 compounds went through this assay and about 6,100 (1.1%) were called active. Entries that show only a call come without a potency. Inconclusive results (about 15%) are left out. The call rests on the fitted dose curve; in most records, active means well fitted inhibition curve with a large enough effect; inconclusive means small, poorly fitted or top-dose-only effect, or another doubt; inactive means no such curve, though single readings can be large or run the other way. Many of the other results were omitted from the sample, so actives are more common in it than they were.
# Target: Polyunsaturated fatty acid lipoxygenase ALOX12 (Homo sapiens) (UniProt P18054)
# Sequence (P18054 whole entry, looked up): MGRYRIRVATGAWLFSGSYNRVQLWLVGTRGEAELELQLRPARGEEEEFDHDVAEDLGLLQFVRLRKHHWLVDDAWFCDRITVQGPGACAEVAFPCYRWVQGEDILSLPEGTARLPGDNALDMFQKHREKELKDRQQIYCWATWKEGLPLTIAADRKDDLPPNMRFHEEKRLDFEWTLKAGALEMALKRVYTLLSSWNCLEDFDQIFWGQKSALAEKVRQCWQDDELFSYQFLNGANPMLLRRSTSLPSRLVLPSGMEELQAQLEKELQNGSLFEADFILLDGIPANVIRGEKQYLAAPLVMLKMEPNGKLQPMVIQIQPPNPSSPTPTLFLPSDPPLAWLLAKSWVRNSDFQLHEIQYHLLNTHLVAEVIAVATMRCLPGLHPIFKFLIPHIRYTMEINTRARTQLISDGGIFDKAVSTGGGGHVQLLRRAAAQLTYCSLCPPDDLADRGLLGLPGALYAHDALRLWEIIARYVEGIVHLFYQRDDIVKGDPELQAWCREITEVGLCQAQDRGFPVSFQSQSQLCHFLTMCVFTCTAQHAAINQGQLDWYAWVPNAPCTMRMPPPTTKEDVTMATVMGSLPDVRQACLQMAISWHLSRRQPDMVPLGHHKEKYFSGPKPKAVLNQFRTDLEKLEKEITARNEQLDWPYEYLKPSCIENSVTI
# Assay: Primary qHTS assay for inhibitors of human arachidonate 12S-lipoxygenase (ALOX12): Round 2
# Conditions: purified 12hLO, xylenol orange hydroperoxide absorbance; series mostly up to 108 µM
# Text: Assay Provider: Theodore R. Holman Ph.D. University of California, Santa Cruz, California Human lipoxygenase 12hLO is a member of the closely related lipoxygenase family of enzymes which catalyze the site-specific oxidation of arachidonic acid to various hormone precursor molecules and as such is a candidate for drug development in a variety of disease areas, such as cancer and inflammation. Inhibition of 12hLO activity was screened by utilizing arachidonic acid as a substrate. The extent of hydroperoxide product formation was measured by a secondary chromogenic reaction in which xylenol orange (XO, Sigma-Aldrich, cat. number 39,818-7) reacts with the ferric ions produced from the reaction between the hydroperoxide and ferrous ions. The Fe (III)-XO complex is characterized with red-shifted absorbance at 560 nm. A purified preparation of human 12hLO was supplied by Dr. Holman laboratory, University of California, Santa Cruz.
# PROTOCOL TABLE SEQUENCE No. (e.g., 1, 2, 3, etc.); […] (e.g., Cells, Incubation, Reagent, etc.); VALUE; DESCRIPTION 1; Enzyme; 3 uL; 150 nM 12hLO enzyme solution dispensed in 1536-well Greiner black, clear bottom plates. 2; Compound; 23 nL; compounds and controls were added. 3; Incubate; 15 min; room temperature. 4; Substrate; 1 uL; 40 uM arachidonic acid (final concentration). 5; Incubate; 30 min; room temperature. 6; Reagent; 4 uL; Fe-XO solution was added to each well. 7; Incubation; 30 min; room temperature 8; Detector; absorbance; Read 1 at 405 nm absorbance using ViewLux (Perkin-Elmer) CCD imager. 9; Detector; absorbance; Read 2 at 573 nm absorbance using ViewLux (Perkin-Elmer) CCD imager. NOTES (numbers refer to sequence above) 1; 150 nM 12hLO (final concentration) in buffer solution (25 mM Hepes, 0.01% Triton X-100, pH 7.0) was dispensed in columns 1, 2, 5-48. Column 1 is neutral (100% activity). Buffer only was dispensed in columns 3 and 4 as no enzyme negative controls. The plates were covered with metal lids with gas-exchange holes. 2; Compounds were pin transferred via a Kalypsys Pin Tool (Wako USA) in column 5-48. Control compound was transferred in column 2, titration of nordihydroguaiaretic acid (NDGA, Sigma-Aldrich, N5023) with top concentration of 20 mM in DMSO then 1:3 dilution in duplicate. Dilution factor of 23 nL into 4 uL final assay volume. 3; Covered assay plates were incubated for 15 min at room temperature. 4; Substrate was added to start the reaction; 40 uM arachidonic acid (Sigma-Aldrich, St. Louis, MO) was dispensed throughout the plate. 6; Chromogenic detection reagent solution (divalent iron/xylenol orange, Fe-XO) was added to each well: 200 uM xylenol orange, 300 uM ferrous ammonium sulfate prepared freshly in 50 mM sulfuric acid. 8, 9; Two absorbance readouts were obtained at 405 nm and at 573 nm using a ViewLux high-throughput CCD plate imager (Perkin-Elmer). The 573 to 405 (Read 2 / Read 1) absorbance ratio was used to compute reaction progress.
# Potency means the concentration at half of the fitted maximal effect.
row,SMILES,Potency
1,COc1ccc(CC(=O)N2CC3ON=C(c4c(F)cccc4Cl)C3C2)cc1OC (stereo not given),inactive
2,OCCCNC(=S)Nc1ccccc1F,inactive
3,CCCCn1c2ccccc2c2nnc(SCc3ccc(F)cc3)nc21,inactive
4,C=CCNCc1ccc(Cl)c(Cl)c1,inactive
5,CCOc1ccc(NC(=O)Nc2ccc(CN3CCOCC3)cc2)cc1,inactive
6,COc1ccc(OC(=O)CCc2ccc3c(c2)OCCO3)cc1,inactive
7,Cc1ccc(NS(=O)(=O)c2cccc(C(=O)N(C)C(C)c3nc4ccccc4s3)c2)cc1 (stereo not given),inactive
8,COc1ccc(C(=O)OCc2ccc(Br)cc2)c(OC)c1,inactive
9,COc1ccccc1C(=O)N1CCCN(CCc2ccccc2)c2ccccc21,inactive
10,Cc1ccc(-c2c3c(nc4sc5c(c24)CCC5)-c2cc(F)ccc2S(=O)(=O)C3)cc1,inactive
11,Cc1ccc(-c2csc(C(C#N)=C(O)CN3CCN(C(=O)c4ccco4)CC3)n2)cc1,44.7 µM (active)
12,CC(=O)c1sc(N2C(=O)c3oc4ccccc4c(=O)c3C2c2ccc(C)cc2)nc1C (stereo not given),inactive
13,O=C(NCCCN1CCCC1=O)c1csc(N2CCN(c3ccccc3F)CC2)n1,inactive
14,NC(=O)c1c(Nc2nc3c(F)cccc3s2)sc2c1CCCC2,28.2 µM (active)
15,CSCC(NS(=O)(=O)c1ccc(C)cc1)C(=O)O (stereo not given),inactive
16,COc1ccc(NC(=O)C(c2ccncc2)n2c(=O)c(-c3cc4ccccc4[nH]3)nc3ccccc32)cc1 (stereo not given),inactive
17,CC1(C)NC(=O)N(CCCC(=O)Nc2cccc3cccnc23)C1=O,inactive
18,O=C(Nc1ccc(N2CCOCC2)c(Cl)c1)c1ccc2c3c(cccc13)CC2,inactive
19,CCCCCn1c(=O)[nH]c2cc(C(=O)NCCN(C)CCCC)ccc2c1=O,inactive
20,CCCn1nnc(NC(=O)c2cc3ccccc3cc2OC)n1,inactive
21,CCOc1ccccc1NC(=O)C1CCN(S(=O)(=O)c2c(C)nn(C)c2C)CC1,inactive
22,C/C(=N\NC(=O)Cc1ccccc1[N+](=O)[O-])c1cccnc1,inactive
23,Cc1ccc(C(C)NC(=O)CCc2nc(C(C)C)no2)o1 (stereo not given),inactive
24,CCOc1ccc(NC(=O)C(=O)c2c[nH]c3ccccc23)cc1,inactive
25,CN(C)c1ccc(C(=O)NCc2nnc3cc(-c4nc(C5CC5)no4)ccn23)cc1,inactive
26,CCc1ccc(C=C2SC(=S)NC2=O)cc1,10.9 µM (active)
27,Cc1ccc(S(=O)(=O)N2CCN(CC(=O)NC(C)c3cccs3)CC2)cc1 (stereo not given),0.708 µM (active)

row,SMILES,Potency
1,CCCNC(=O)c1cn(-c2ccccc2)nc1-c1cccnc1,inactive
2,CCOc1cc2[nH]c(=O)n(Cc3ccc(C(=O)NCCN(CC)CC)cc3)c(=O)c2cc1OCC,inactive
3,COc1ccccc1NC(=O)c1cc2c(OC)c(OC)c(OC)cc2[nH]1,inactive
4,C=CCOc1cccc(C2NC(=O)c3ccccc3O2)c1 (stereo not given),inactive
5,COc1cc(/C=C2/NC(=O)NC2=O)ccc1OCc1ccccc1F,inactive
6,O=C(CSCc1ccc(Cl)cc1)N1CCCCC1,inactive
7,Cc1ccccc1Nc1scc(-c2ccc(Br)cc2)[n+]1-c1ccccc1C,inactive
8,CC(C)(C)NC(=O)C(CCc1ccccc1)n1c(=O)c(-c2ccccc2)nc2ccccc21 (stereo not given),inactive
9,Cc1csc(NC(=O)CCc2ncc(-c3ccc(Cl)cc3Cl)o2)n1,inactive
10,Cc1cccc(NC(=S)NCCc2ccc(F)cc2)c1C,39.8 µM (active)
11,CNC(=O)NC(=O)CSc1nnc(-c2ccc(F)cc2)n1CC1CCCO1 (stereo not given),inactive
12,C=CCNC(=S)/N=c1/ccccn1Cc1ccccc1,44.7 µM (active)
13,CC(C)Oc1ccc(C(O)(CC[N+](C)(C)C)C2CCCCC2)cc1 (stereo not given),11.2 µM (active)
14,CCCCCCCC[n+]1cccc(C(=O)N2c3c(nc(N)[nH]c3=O)NC(C)C2C)c1 (stereo not given),44.7 µM (active)
15,CCN1C(=O)COc2ccc(NC(=O)c3cc(=O)c4cc(Cl)c(C)cc4o3)cc21,inactive
16,Cc1cccc(NC(=S)N2CCC(O)CC2)c1C,inactive
17,COc1ccccc1NS(=O)(=O)c1ccc2oc(SCCOc3ccccc3F)nc2c1,inactive
18,COc1ccc(C2CCCCCN2C(=O)CCn2ncc(=O)c3ccccc32)cc1 (stereo not given),inactive
19,[O-]/[N+](=C\c1ccc2ccccc2n1)c1ccccc1,11.2 µM (active)
20,COc1ccc(C(=O)NC[C@@H]2C=C(C)[C@H](Cc3nnc(-c4cncn4C)o3)C[C@H]2C(C)C)cc1,inactive
21,CCc1nc2ccc(C(=O)NCc3ccc(OC)cc3)cn2c1N(CC)Cc1cccc(Br)c1,inactive
22,COc1ccc(NC(C)=O)cc1NC(=O)c1nc(-c2ccccc2)oc1C,inactive
23,Cc1ccccc1N/C(SCc1ccc(Cl)cc1)=C(/C#N)C(N)=O,20 µM (active)
24,O=C(c1cccc(Br)c1)N1CCC(CCc2ccc(O)cc2)CC1,inactive
25,N#Cc1ccccc1Sc1ccccc1C(=O)NC1CCCCC1,inactive
26,Cc1cccc(NC2=NC(c3cccnc3)n3c(nc(C)cc3=O)N2)c1 (stereo not given),inactive
27,CCN(CC)CCCCNc1ncc2c(n1)N(C)C(=O)N(c1c(Cl)c(OC)cc(OC)c1Cl)C2,34.3 µM (active)

row,SMILES,Potency
1,CC(C)(C)C1C/C(=C/c2ccco2)C(=O)/C(=C/c2ccco2)C1 (stereo not given),39.8 µM (active)
2,CC(C)CC1CCCN1 (stereo not given),inactive
3,O=C(OCc1ccccc1)N1CCOCC12CCN(Cc1cccc(O)c1)CC2,inactive
4,COC(=O)c1ccc(/C=C2\Oc3cc(OS(C)(=O)=O)cc(C)c3C2=O)cc1,inactive
5,CCCCC/C=C/C1=CC(=O)C[C@H](c2ccc(Cl)cc2)C1,35.5 µM (active)
6,N#Cc1cc(NCC(=O)N2CCNC2=O)ccc1Cl,inactive
7,Cc1ccc(C(=O)Nc2ccc3c(N4CCCCC4)ncnc3c2)s1,inactive
8,COc1ccc(-c2c(C)c3ccc(OCC(=O)OC(C)(C)C)cc3oc2=O)cc1OC,inactive
9,Cc1nnc(SCC(=O)NNC(=O)c2ccc(Cl)cc2)n1CC1CCCO1 (stereo not given),inactive
10,O=C(CCN1C(=O)c2ccccc2S1(=O)=O)Nc1ccc(S(=O)(=O)N2CCCC2)cc1,inactive
11,COC(=O)C[C@@H]1C=C[C@@H](NS(=O)(=O)c2cccc(OC)c2)[C@@H](CO)O1,inactive
12,O=C(Nc1ccc(Br)c2cccnc12)c1ccc(Cn2cc([N+](=O)[O-])cn2)o1,15.8 µM (active)
13,CCc1cccc(NC(=O)c2cccc(S(=O)(=O)N3CCOCC3)c2)c1,inactive
14,CN(C)CCNC(=O)CC1CCN(C(=O)c2nnc(C(=O)Nc3cccc(Cl)c3)s2)CC1,inactive
15,CC(NC(=O)Cn1nc(C(N)=O)c2ccccc2c1=O)c1ccccc1 (stereo not given),35.5 µM (active)
16,COc1ccc(Nc2nc(-c3cccc(OC)c3OC)no2)cc1,inactive
17,O=C(Nc1ccc2c(c1)CCC2)c1cc2c(s1)CN(C1CC1)C2,inactive
18,Fc1ccccc1-c1n[nH]c2c1CN(Cc1cccc3c1OCO3)CC2,inactive
19,CC(=O)CCc1ccc(OCC(O)CNC(C)(C)CO)cc1 (stereo not given),inactive
20,Cc1ccc(S(=O)(=O)N2CCN(Cc3cccc(C)c3O)CC2)cc1,inactive
21,COC(=O)c1ccc2nc(-c3ccc(Cl)cc3)c(Cc3cccc(F)c3)n2c1,44.7 µM (active)
22,CCCn1c(=O)c2c(C(F)(F)F)cc(-c3cccs3)nc2n(CCC)c1=O,inactive
23,COc1cc(S(=O)(=O)Nc2ccccc2OC)ccc1NC(C)=O,inactive
24,O=C(CSc1ccncc1)N1CCCC(O)(CN2CCCC2)C1 (stereo not given),25.1 µM (active)
25,COc1ccc(CCC(=O)N2CCCCCCNC(=O)[C@@H]3CCCC[C@@H]32)cc1,inactive
26,COc1cccc(-c2nc(SCC(=O)Nc3nccs3)c(-c3ccc(Cl)cc3)[nH]2)c1,inactive
27,COc1ccc(Nc2nc3ccccc3nc2NS(=O)(=O)c2ccc(OC)cc2)cc1,inactive

row,SMILES,Potency
1,O=C1NC(=O)C(=Cc2cccc(C(F)(F)F)c2)S1,inactive
2,O=C(NC(=S)Nc1ccc(S(=O)(=O)Nc2ncccn2)cc1)c1cccc(Br)c1,20 µM (active)
3,O=C(CCc1ccccc1)Nc1ccc(Cl)c(C(F)(F)F)c1,inactive
4,O=C(/C=C(O)/C=C/c1ccc(O)cc1)/C=C/c1ccc(O)cc1,28.2 µM (active)
5,N#CC1(c2ccc(N)cc2)CCCC1,inactive
6,O=C(NC1CCS(=O)(=O)C1)c1cc2ccccc2oc1=O (stereo not given),inactive
7,CCc1ccc(N(Cc2cccs2)C(=O)c2ccccc2C)cc1,inactive
8,CC1CCN(c2nc3ccccc3nc2C(C#N)S(=O)(=O)c2cccc(Cl)c2)CC1 (stereo not given),11.2 µM (active)
9,COc1cccc(CN2Cc3cc(NC(=O)Cc4cccs4)ccc3OC(C)C2=O)c1OC (stereo not given),inactive
10,Cc1ccc(C(=O)c2ccc(N3CCN(C)CC3)c([N+](=O)[O-])c2)cc1,inactive
11,CCN(CC)C(=O)CSc1ncc(-c2ccc(Br)cc2)o1,inactive
12,CN(C)c1ccc(C=O)s1,inactive
13,O=C(Nc1cccnc1)c1cc(-c2ccc(F)cc2)nc2ccccc12,inactive
14,CC1CC(=S)Nc2ccccc2N1Cc1ccccc1 (stereo not given),44.7 µM (active)
15,Cc1cc(C)c2sc(NC(=O)c3ccc(S(=O)(=O)N4CCCC4)cc3)nc2c1,inactive
16,Cc1ccc(OCCC(=O)Nc2cc3c(cc2Cl)OCCO3)c(C)c1,inactive
17,Cn1ccnc1CNCC1(COc2ccc(C(F)(F)F)cn2)C[C@@H](O)[C@@H](O)C1 (stereo not given in full),inactive
18,CCCCc1ccc(NC(=O)c2cc3c(s2)CCCC3)cc1,inactive
19,O=C(Nc1ccc2nc(SCC(=O)N3CCCc4ccccc43)sc2c1)c1ccc(F)cc1,inactive
20,Cc1scc(-c2ccccc2)[n+]1C,17.8 µM (active)
21,CCC(C)NC(=S)Nc1ccc(C)cc1 (stereo not given),inactive
22,CSc1ccccc1NC(=O)Cc1ccc(Br)cc1,inactive
23,CN(C)C(=O)c1nc2ccc(Cl)cn2c1CNCc1cccc(OC(F)(F)F)c1,inactive
24,CNc1c(NC(=O)Nc2ccc(F)cc2F)c(=O)oc2ccccc12,inactive
